Experimental data as given in PubChem BioAssay (EPA / NIEHS).
Active and inactive are the calls of the source. How the source made its calls: active means hit-call score of the fitted dose curve at least 0.9, where 1 is the maximum; inactive means score below 0.9.

Key:
Settings in all cases: mRNA level, 48 h; actives raise or lower the signal
[1] = read-out: cysteine-aspartic acid protease (CASP8), CASP8 (gene 841); experiment: LTEA_HepaRG_CASP8: Life Technologies and Expression Analysis (LTEA) Assay for cysteine-aspartic acid protease (CASP8) using HepaRG (AID 2283480)
Procedure, shortened: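 CASP8 transcript measured by TaqMan qRT-PCR with ACTB/GAPDH/POLR2A normalization, after 48 h chemical exposure of HepaRG cells in serum-free induction medium. Eight concentrations, top 100 uM, half-log steps, 0.5% DMSO vehicle; fits in both directions versus DMSO.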

[2] = read-out: Cytochrome P450 (CYP2B6), CYP2B6 (gene 1555); experiment: LTEA_HepaRG_CYP2B6: Life Technologies and Expression Analysis (LTEA) Assay for Cytochrome P450 (CYP2B6) using HepaRG (AID 2283481)
Procedure, shortened: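 CYP2B6 transcript level quantified by qRT-PCR against three housekeeping genes, fitted bidirectionally relative to DMSO. HepaRG cultures received chemicals for 48 h, 8-point half-log series from 100 uM in 0.5% DMSO, duplicate wells, serum-free induction medium.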

[3] = read-out: Cytochrome P450 2C19 (Homo sapiens) (UniProt P33261); experiment: LTEA_HepaRG_CYP2C19: Life Technologies and Expression Analysis (LTEA) Assay for CYP2C19 using HepaRG (AID 2283482)
Procedure, shortened: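 CYP2C19 transcript levels by qRT-PCR, normalized to three housekeeping genes, in HepaRG cells after 48 h chemical exposure. Eight-point half-log series topping at 100 uM, 0.5% DMSO vehicle. Increases and decreases both fitted against DMSO.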

CYP2C8 (gene 1558) = experiment: LTEA_HepaRG_CYP2C8: Life Technologies and Expression Analysis (LTEA) Assay for CYP2C8 using HepaRG (AID 2283483)
Procedure, shortened: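 CYP2C8 expression measured by TaqMan qRT-PCR and normalized to three housekeeping genes. HepaRG cultures were treated for 48 h with an eight-point half-log series topping at 100 uM, vehicle 0.5% DMSO, duplicates; fitted both directions against DMSO.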

CYP2C9 (gene 1559) = experiment: LTEA_HepaRG_CYP2C9: Life Technologies and Expression Analysis (LTEA) Assay for CYP2C9 using HepaRG (AID 2283484)
Procedure, shortened: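 CYP2C9 transcript level, quantified by TaqMan qRT-PCR against three housekeeping genes, was fitted bidirectionally relative to 0.5% DMSO. HepaRG cultures were treated 48 h, in duplicate, at eight half-log concentrations topping at 100 uM.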

CYP2E1 (gene 1571) = experiment: LTEA_HepaRG_CYP2E1: Life Technologies and Expression Analysis (LTEA) Assay for CYP2E1 using HepaRG (AID 2283485)
Procedure, shortened: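 Readout is qRT-PCR of CYP2E1 mRNA, normalized to three housekeeping genes and fitted bidirectionally against 0.5% DMSO. HepaRG cells were dosed 48 h at eight concentrations, highest 100 uM with half-log dilutions.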

CYP4A11 (gene 1579) = experiment: LTEA_HepaRG_CYP4A11: Life Technologies and Expression Analysis (LTEA) Assay for CYP4A11 using HepaRG (AID 2283486)
Procedure, shortened: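 Readout is CYP4A11 transcript level by qRT-PCR, normalized to three housekeeping genes and fitted bidirectionally against 0.5% DMSO. Human HepaRG cells were treated 48 h, in duplicate, with an 8-point half-log series topping at 100 uM.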

[4] = read-out: Cytochrome P450 3A4 (Homo sapiens) (UniProt P08684); experiment: LTEA_HepaRG_CYP3A4: Life Technologies and Expression Analysis (LTEA) Assay for CYP3A4 using HepaRG (AID 2283487)
Procedure, shortened: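 In a human hepatic line (HepaRG), duplicate wells were treated 48 h with up to 100 uM chemical in half-log dilutions. Endpoint: CYP3A4 mRNA induction or loss relative to 0.5% DMSO vehicle, by qRT-PCR.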

[5] = read-out: DNA damage-inducible transcript 3 (DDIT3), DDIT3 (gene 1649); experiment: LTEA_HepaRG_DDIT3: Life Technologies and Expression Analysis (LTEA) Assay for DNA damage-inducible transcript 3 (DDIT3) using HepaRG (AID 2283488)
Experimental: LTEA_HepaRG is a cell based, multiplexed-readout assay that uses HepaRG, a human liver cell line, with measurements taken at 48 hours after chemical dosing on a 96-well plate.LTEA_HepaRG_DDIT3 is one of 102 assay component(s) measured in the LTEA HepaRG cell culture assay. It is a marker of Oxidative Stress.Data from the assay component LTEA_HepaRG_DDIT3 was analyzed into 1 endpoint. This assay endpoint, LTEA_HepaRG_DDIT3, was analyzed with bidirectional fitting relative to DMSO as the negative control and baseline of activity. Using a type of inducible reporter, measures of mRNA induction for gain or loss-of-signal activity can be used to understand regulation of transcription factor activity. To generalize the intended target to other relatable targets, this assay endpoint is annotated to the dna binding intended target family, where the subfamily is basic leucine zipper.
A total of 1060 chemcials from the ToxCast library were tested in eight-point concentration-response experiments. Cell culture and cytotoxicity assays were conducted at Thermo Fisher Scientific's Custom Services facility (Madison, WI). […] Fluidigm's 96.96 Dynamic ArrayTM (Fluidigm, Amsterdam, the Netherlands) technology was used for gene expression analyses by quantitative reverse transcription polymerase chain reaction (qRT-PCR, performed by Quintiles/Expression Analysis, Durham, NC)89. […]

[6] = read-out: Pro-epidermal growth factor (Homo sapiens) (UniProt P01133); experiment: LTEA_HepaRG_EGF: Life Technologies and Expression Analysis (LTEA) Assay for Epidermal growth factor (EGF) using HepaRG (AID 2283489)
Procedure, shortened: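 EGF transcript measured by Fluidigm TaqMan qRT-PCR with three housekeeping genes for normalization, 48 h after dosing HepaRG cultures in duplicate (top 100 uM, half-log steps, 0.5% DMSO vehicle). Gain or loss relative to DMSO fitted.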

Measured: outcome

Cytochrome P450 3A4 (Homo sapiens), sequence (P08684 whole entry, looked up): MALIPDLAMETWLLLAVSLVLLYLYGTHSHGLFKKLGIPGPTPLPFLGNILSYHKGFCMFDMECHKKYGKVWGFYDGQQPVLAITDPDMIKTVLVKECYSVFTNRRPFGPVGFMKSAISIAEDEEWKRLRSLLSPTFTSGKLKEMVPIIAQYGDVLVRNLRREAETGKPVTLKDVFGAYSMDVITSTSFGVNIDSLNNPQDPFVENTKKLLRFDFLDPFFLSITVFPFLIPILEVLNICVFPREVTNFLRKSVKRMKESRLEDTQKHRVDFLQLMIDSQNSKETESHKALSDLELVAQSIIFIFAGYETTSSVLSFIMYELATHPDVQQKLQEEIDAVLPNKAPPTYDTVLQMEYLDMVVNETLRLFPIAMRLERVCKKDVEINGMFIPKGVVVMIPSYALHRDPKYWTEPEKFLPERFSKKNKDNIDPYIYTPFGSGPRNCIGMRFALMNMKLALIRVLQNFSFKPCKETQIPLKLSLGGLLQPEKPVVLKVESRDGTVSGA
Cytochrome P450 2C19 (Homo sapiens), sequence (P33261 whole entry, looked up): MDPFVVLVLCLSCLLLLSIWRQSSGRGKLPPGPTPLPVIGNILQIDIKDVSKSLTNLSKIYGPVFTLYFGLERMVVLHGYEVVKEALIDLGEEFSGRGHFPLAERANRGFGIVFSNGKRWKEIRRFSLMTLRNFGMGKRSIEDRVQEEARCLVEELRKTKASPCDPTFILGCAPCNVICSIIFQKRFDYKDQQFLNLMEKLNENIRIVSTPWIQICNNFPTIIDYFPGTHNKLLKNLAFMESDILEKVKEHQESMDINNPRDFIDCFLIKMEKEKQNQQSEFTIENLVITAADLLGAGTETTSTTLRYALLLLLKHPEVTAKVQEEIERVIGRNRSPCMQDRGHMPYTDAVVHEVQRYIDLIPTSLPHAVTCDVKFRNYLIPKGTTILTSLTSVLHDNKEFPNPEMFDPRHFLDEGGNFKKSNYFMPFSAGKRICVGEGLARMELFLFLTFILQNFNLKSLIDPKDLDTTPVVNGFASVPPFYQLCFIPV

O=C(O)c1ccc([N+](=O)[O-])cc1
inactive: all assays above
